PubChem BioAssay
“And” between values parts separate entries of the source, which are not always exact repeats. Equal entries are not always repeated. A number with no mark means an inactive call. The source made the active and inactive calls.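 Rule for the calls: active = inhibition at or above 50% relative to wild type and mutant plate controls; inactive = inhibition below 50%.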

test: loss of swimming-algae plug formation – whole organism, Chlamydomonas reinhardtii, WT vs cilia-less mutant, absorbance, 96-well, primary screen (AID 463189); conditions: Chlamydomonas reinhardtii gravitaxis, OD600 absorbance, 2 days; at 10 µM; stronger effect = higher value;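 note: 0% = wild type cc124 cells in DMSO and 100% = ciliumless bld1 mutant cells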

SMILES	inhibition
Cc1c(C(=O)c2cccc3ccccc23)c2cccc3c2n1[C@H](CN1CCOCC1)CO3	9.81%
CCOC(=O)c1ncn2c1[C@@H]1CCCN1C(=O)c1cc(OC)ccc1-2	6.1%
NCCc1c[nH]c2ccccc12	2.92%
CC(C)Oc1cccnc1N(C)C1CCN(Cc2ccccc2)CC1	54.9% (active)
O=C1CCCN1CC#CCN1CCCC1	7.02%
CCCC[N+]1(C)C2CC(OC(=O)[C@H](CO)c3ccccc3)CC1C1OC12 (stereo partly drawn)	-7.48%
NN=C(N)N	15.6% and 6.1%
NCc1cc(=O)[nH]o1	5.71%
NC(=O)CN1CCCC1=O	-12.5%
CCCN1CCc2cc(O)cc3c2[C@H]1Cc1ccc(O)c(O)c1-3	0.25%
CP(=O)(O)CCCN	3.64%
C=CCN1CCC23c4c5ccc(O)c4O[C@H]2C(=O)CC[C@@]3(O)C1C5 (stereo partly drawn)	4.89%
CCC1(c2ccc(N)cc2)CCC(=O)NC1=O (stereo not drawn)	-0.133%
O=C1NCN(c2ccccc2)C12CCN(CC1COc3ccccc3O1)CC2 (stereo not drawn)	6.88%
CN1C2CCC1CC(OC(=O)c1cc(Cl)cc(Cl)c1)C2 (stereo not drawn)	116% (active)
C[C@]12N[C@H](Cc3ccccc31)c1ccccc12	-0.308%
CCCN(CCC)C1Cc2cc(OC)c(OC)cc2C1	-11.6%
C[N+]1(C)CCOC(O)(c2ccc(-c3ccc(C4(O)C[N+](C)(C)CCO4)cc3)cc2)C1 (stereo not drawn)	1.34%
COc1ccc(-n2nc(C(F)(F)F)cc2-c2ccc(Cl)cc2)cc1	-10.1%

SMILES	inhibition
C[N+](C)(C)CC#CCN1CCCC1=O	-6.29%
CC(O)C(C)OC(=O)[C@@H]1C[C@@H]2c3cccc4c3c(cn4C(C)C)C[C@H]2N(C)C1 (stereo partly drawn)	33.8%
C/C=C(/C)C(=O)O[C@H]1C(C)=C2[C@H]([C@@H]1OC(=O)CCCCCCC)[C@@](C)(OC(C)=O)C[C@H](OC(=O)CCC)[C@@]1(O)[C@H]2OC(=O)[C@@]1(C)O	-1.82%
CCS(=O)(=O)Nc1cccc(C(=C2CCCCC2)c2cnc[nH]2)c1	2.69%
C=CCN1CCc2cccc3c2[C@H]1Cc1ccc(O)c(O)c1-3	6.2%
Fc1ccc(C(OCCN2CCN(CCCc3ccccc3)CC2)c2ccc(F)cc2)cc1	12.7%
CCCN1CCc2cccc3c2[C@H]1Cc1ccc(O)c(O)c1-3	0.62%
c1ccc(CCCN2CCN(CCOC(c3ccccc3)c3ccccc3)CC2)cc1	20%
CC(C)c1cccc(C(C)C)c1O	-3.28%
NC(Cn1oc(=O)[nH]c1=O)C(=O)O (stereo not drawn)	-0.927%
CN(N=O)c1ccc(O)c(O)c1	1.04%
C=CCN1CC[C@]23c4c5ccc(O)c4O[C@H]2/C(=N/NC(=O)c2ccccc2)CC[C@@]3(O)[C@H]1C5	2.64%
CN1C(=O)CCS(=O)(=O)C1c1ccc(Cl)cc1 (stereo not drawn)	9.97%
O=C(O)c1cc[c]([Hg][Cl])cc1	9.04%
COc1ccc2c(c1OC)C(=O)O[C@H]2[C@@H]1c2cc3c(cc2CCN1C)OCO3	-6.11%
Clc1cnc(Oc2ccc(Oc3ncc(Cl)cc3Cl)cc2)c(Cl)c1	2.67%
CC(C)NP(=O)(NC(C)C)OP(=O)(NC(C)C)NC(C)C	5.29%
CN1CCc2cccc(Cl)c2CC1	9.04%
c1ccc(C2CC2)c(OCC2=NCCN2)c1	3.8%
